From article PMC5540273 (PLoS ONE, 2017)

system: LYN; conditions: concentration: 1 μM, replicates: in singlicate; n = 1
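Also: KINOMEscan kinase panel screen.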

Going from `COc1cc(Nc2nccc(-c3c(-c4cccc(NC(=O)c5c(F)cccc5F)c4)nn4ncccc34)n2)cc(OC)c1OC` [GSK327238] to `Cc1ccc(C(=O)Nc2ccc(Nc3ccnc4cc(-c5nccs5)ccc34)cc2O)cc1.Cl` [GW494702], the “%Inh” value falls from 99.3% to 65%.

First: CC(=O)Nc1nc2cnc(Nc3cc(NC(=O)c4cccc(C5(C#N)CC5)c4Cl)ccc3C)nc2s1
Second: Nc1ncc(-c2cccnc2)c2scc(-c3ccc4c(c3)CCN4C(=O)Cc3ccccc3)c12 [GSK683281]
The “%Inh” value of the first is higher: 79% for the first, 45% for the second.

system: T1, LZK; conditions: concentration: 1 μM, replicates: in singlicate; n = 1
T1 construct: gene MAP3K13

Going from `COc1ccc(Nc2nccc(N3CCC(NC(=O)Nc4cccc(OC)c4)C3)n2)cc1` (centres unmarked) [GSK1379742] to `COc1cccc(NC(=O)NC2CCN(c3ccnc(Nc4cc(OC)c(OC)c(OC)c4)n3)C2)c1` (centres unmarked) [GSK1379763], the “%Inh” value rises from 0% to 25%.

Compared with `Cc1ccc(C)c(NC(=O)NC2CCN(c3ccnc(Nc4ccc(F)cc4)n3)C2)c1` (centres unmarked) [GSK1379720], `COc1ccc(CNC(=O)NC2CCN(c3ccnc(Nc4ccc(F)cc4)n3)CC2)cc1` [GSK1379788] is lower in “%Inh” value: 41% for the first, 25% for the second.

First: c1ccc(-c2n[nH]cc2Nc2ccnc3ccccc23)nc1 [GW694077]
Second: Cl.c1ccc(-c2ccc3c(Nc4ccc5[nH]ncc5c4)ccnc3c2)nc1 [GW440137]
The “%Inh” value of the first is lower: 0% for the first, 1% for the second.

`COc1cc(Nc2nccc(N3CCC(NC(=O)Nc4cccc(C(C)=O)c4)C3)n2)cc(OC)c1OC` (centres unmarked) [GSK1379753] and `COc1cc(Nc2nccc(-c3c(-c4cccc(NC(=O)c5c(F)cccc5F)c4)nn4ncccc34)n2)cc(OC)c1OC` [GSK327238] are the same in “%Inh” value: 0% for the first, 0% for the second.

`O=C(Nc1cccc(-c2nn3ncccc3c2-c2ccnc(Nc3ccccc3)n2)c1)c1c(F)cccc1F` [GSK198271] and `O=C(Nc1cccc(-c2nn3ccccc3c2-c2ccnc(Nc3cccc(F)c3)n2)c1)c1c(F)ccc(F)c1Cl` [GSK357952] are the same in “%Inh” value: 0% for the first, 0% for the second.

`c1ccc(-c2cnc3nccnn23)cc1` [AH20685] and `Nc1ncc(-c2cccnc2)c2scc(-c3ccc4c(c3)CCN4C(=O)Cc3ccccc3)c12` [GSK683281] are the same in “%Inh” value: 0% for the first, 0% for the second.

First: Fc1ccc(-c2ncn(C3CCNCC3)c2-c2ccnc(Oc3ccc(-c4ccccc4)cc3)n2)cc1 [SB-245391]
Second: CN(C)Cc1ccc(-c2ccc3c(Nc4ccc(Oc5ccccn5)cc4)ccnc3c2)o1 [GW567148]
The “%Inh” value of the first is lower: 0% for the first, 27% for the second.

`Clc1ccc(-c2nn3ncccc3c2-c2ccnc(Nc3ccc4c(c3)OCCO4)n2)cc1` [GW829116] and `Cc1ccc(F)c(C(=O)Nc2cccc(-c3nn4ccccc4c3-c3ccnc(Nc4cccc(F)c4)n3)c2)c1F` [GSK361061] are the same in “%Inh” value: 0% for the first, 0% for the second.

Going from `CNC(=O)c1ccccc1Nc1nc(Nc2ccc(N3CCOCC3)cc2)ncc1Cl.Cl` [GSK1576028] to `CC(=O)Nc1nc2cnc(Nc3cc(NC(=O)c4cccc(C5(C#N)CC5)c4Cl)ccc3C)nc2s1`, the “%Inh” value falls from 89% to 6%.

Going from `Cc1cccc(Nc2nc(N[C@H]3CCNC3)ncc2C(N)=O)c1.Cl` [GSK2197149] to `COc1cccc(-c2ccc3c(NC(=O)C4CC4)n[nH]c3n2)c1` [SB-710903], the “%Inh” value rises from 0% to 47%.

`CCn1c(-c2nonc2N)nc2c(C#CC(C)(C)O)nc(OC[C@H](N)c3ccccc3)cc21` [GSK943949] and `COc1cc(Nc2ncc3c(C)nc(-c4cc5ccccc5[nH]4)n3n2)cc(OC)c1OC` [GW869516] are the same in “%Inh” value: 0% for the first, 0% for the second.

Going from `Cl.NC(=O)c1cccc(Nc2nccc(Nc3ccc(Oc4c(Cl)cccc4Cl)c(Cl)c3)n2)c1` [GW659009] to `Cl.c1ccc(-c2ccc3c(Nc4ccc5[nH]ccc5c4)ccnc3c2)nc1` [GW440138], the “%Inh” value rises from 0% to 39%.

Compared with `CN1CCN(CCCNc2nccc(-c3c(-c4ccc(F)cc4)nn4cc(C(F)(F)F)ccc34)n2)CC1` [GW621581], `Cn1cc(-c2ccc3c(c2)CCN3C(=O)Cc2cccc(F)c2)c2c(N)ncnc21` [GSK2603358] is higher in “%Inh” value: 0% for the first, 37% for the second.

First: O=C(Nc1n[nH]c2cc(-c3ccoc3)ccc12)C1CC1 [SB-738481]
Second: CCc1ccc(-c2ccc3c(c2)-c2c(cnn2C)S(=O)(=O)N3C)cc1
The “%Inh” value of the first is lower: 0% for the first, 14% for the second.

First: COc1cccc(C2=C(Nc3ccc(Cl)c(C(=O)O)c3)C(=O)NC2=O)c1 [SB-390769]
Second: Cc1ccc(C(=O)Nc2ccc(Nc3ccnc4cc(-c5nccs5)ccc34)cc2O)cc1.Cl [GW494702]
The “%Inh” value of the first is higher: 30% for the first, 21% for the second.

`CN(C)S(=O)(=O)c1cc(-c2ccc3nccc(-c4cccc(S(N)(=O)=O)c4)c3c2)cnc1N` [GSK1669921] and `Cc1occc1-c1ncc(OC[C@@H](N)Cc2c[nH]c3ccccc23)cc1-c1ccc2[nH]nc(C)c2c1.O=C(O)C(F)(F)F` [GSK682037] are the same in “%Inh” value: 0% for the first, 0% for the second.

First: Cl.Cl.NCC(NCc1ccc(-c2ccnc3[nH]ccc23)s1)c1ccccc1 (centres unmarked) [GSK1321565]
Second: O=C(O)C(F)(F)F.O=C(O)C(F)(F)F.O=c1[nH]ccc2nc(N[C@@H]3CCCNC3)nc(Nc3ccc(S(=O)(=O)N4CCOCC4)cc3)c12 [GSK2177277]
The “%Inh” value of the first is lower: 40% for the first, 59% for the second.

Going from `COCCOCCOc1cc2ncc3c4ccc(C#N)cc4[nH]c3c2cc1OC` to `Cc1ccc(C(=O)N2CC[C@@H](O)C2)cc1-n1c(C)cc(OCc2ccc(F)cc2F)c(Br)c1=O`, the “%Inh” value falls from 1% to 0%.

`Cn1cc(-c2[nH]c3cc(NC(=O)[C@H](N)C4CCCCC4)cc4c3c2C=NNC4=O)cn1` was tested, and the “%Inh” value was 0%.
